# Source: PubChem BioAssay
# Sampled rows, rich in hits. Any-hit rate of the full collection: about 3.4%.
# TEAD-YAP block: TEAD-YAP interaction inhibition | HEK-TIYL cells, TEAD-Gal4/YAP UAS-luciferase luminescence | AID 1259422 | inhibition, % at 9.12 µM | actives 1.4% (n = 640,000); in the data active = inhibition above about 32%
# FBW7 act: activators of human E3 ligase FBW7. actives 0.13% (n = 650,000). AlphaScreen FBW7–phospho-cyclin E peptide binding, activator screen. normalized activity (activation), % at 26.1 µM. AID 1259310. Q969H0; in the data active = normalized activity above about 1.9%;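 note: purified mutant Fbw7 with reduced substrate affinity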
# MITF inh: inhibitors of human MITF; O75030; AlphaScreen MITF homodimerization, bead proximity signal; inhibition, % at 2.6 µM; actives 0.91% (n = 650,000); AID 1259374; in the data active = inhibition above about 50%
# Target sequence (O75030 whole entry, looked up): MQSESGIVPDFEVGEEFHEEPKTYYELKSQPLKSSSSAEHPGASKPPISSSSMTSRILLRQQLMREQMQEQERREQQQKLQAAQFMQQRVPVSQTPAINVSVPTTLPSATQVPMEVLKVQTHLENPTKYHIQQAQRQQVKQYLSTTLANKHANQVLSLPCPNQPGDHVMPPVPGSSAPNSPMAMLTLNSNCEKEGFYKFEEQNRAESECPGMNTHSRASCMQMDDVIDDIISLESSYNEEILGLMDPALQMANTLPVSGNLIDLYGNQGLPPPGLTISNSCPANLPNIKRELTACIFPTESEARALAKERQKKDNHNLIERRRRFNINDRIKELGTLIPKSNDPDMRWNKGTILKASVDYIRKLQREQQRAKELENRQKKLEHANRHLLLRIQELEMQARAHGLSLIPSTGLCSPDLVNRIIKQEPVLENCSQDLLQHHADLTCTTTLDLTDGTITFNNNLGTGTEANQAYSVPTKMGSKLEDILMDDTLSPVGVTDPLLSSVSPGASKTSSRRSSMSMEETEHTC
# GPR151 activ: activators of human GPR151; Q8TDV0; PathHunter beta-arrestin GPR151 cells, luminescence; activation, % at 11.2 µM; actives 1% (n = 650,000); AID 1508602; in the data active = activation above about 4.9%
# Numbers stand for hits; – = inactive.
SMILES,TEAD-YAP block,FBW7 act,MITF inh,GPR151 activ
N#Cc1cccc(Cn2c(-c3nonc3N)nc3ccccc32)c1,48,–,–,–
S=c1[nH]nc(-c2ccncc2)n1C1CCCCC1,–,–,–,–
CCOc1ccc(NC(=O)c2oc3ccccc3c2NC(=O)c2ccco2)cc1,–,2.6,–,–
Oc1ccc(-c2cnc3ccc(NCc4ccc(F)cc4)nn23)cc1,40.2,–,–,–
O=C1C(Cl)=C(N2CCCCC2)C(=O)C(Cl)=C1/C=C/N1CCCCC1,–,–,86.2,–
COc1ccc(/C=C/c2nc3ccccc3c(=O)o2)cc1,75,–,–,–
O=C(Nc1ccccc1Cl)c1ccccc1[N+](=O)[O-],–,–,–,–
COCCN(CCOC)S(=O)(=O)c1ccc(C(=O)Nc2nc(-c3ccc(C)cc3C)cs2)cc1,35.9,–,–,–
CCc1ccc(NC(=O)c2cnn3ccccc23)cc1,89,–,–,–
COc1ccc(NC(=O)Cn2nc(C(=O)N3CCN(C)CC3)cc2C)cc1OC,–,–,–,–
COc1cccc(/C=N/NC(=S)Nc2cccc(F)c2)c1O,40.2,–,57.7,–
COC(=O)c1cn(NC(=O)c2cccnc2Cl)c(=O)c2ccccc12,–,–,–,–
Cc1ncoc1C(=O)NC1CCCc2c1cnn2-c1ccc(F)cc1F (stereo not drawn),45,–,–,–
COc1ccc(NC(=S)Nc2ccc3c(c2)OCCO3)c(OC)c1,–,–,–,–
COc1ccc(/C=N/NC(=O)c2n[nH]c3c2CCCC3)cc1OC,–,–,–,–
Cc1ccnc(NC(=O)COc2ccc(Cl)c(C)c2)c1,–,–,–,–
Cc1csc(NC(=O)CN2CCC(c3ccncc3)CC2)n1,45,–,–,–
COc1ccc(-c2c(C)nn3c(NCCCN(C)C)cc(C)nc23)cc1,–,3.4,–,–
CCN(CC)C(=O)c1ccc2nc(NC(=O)c3ccc([N+](=O)[O-])cc3)sc2c1,84,–,–,–
CC(=O)NCC1(c2ccccc2)SC(NC(C)=O)=NN1C(C)=O (stereo not drawn),60.2,–,–,–
Cc1cccc(NC(c2cccc(F)c2)c2ccc3cccnc3c2O)n1 (stereo not drawn),40,–,–,–
COc1ccccc1NC(=O)Cn1cnc2sc(C(=O)N3CCN(c4ccccc4)CC3)c(C)c2c1=O,–,–,–,–
CN(CC1COCCO1)C(=O)c1cc(COc2ccc3ncccc3c2)on1 (stereo not drawn),50,–,–,–
O=C(Nc1ccc(N2CCCC2)cc1)c1cc([N+](=O)[O-])ccc1N1CCOCC1,–,–,–,–
COc1ccc(-c2csc(NC(=O)c3ccc(S(=O)(=O)N4CCOCC4)cc3)n2)c(OC)c1,41.3,–,–,–
SMILES,TEAD-YAP block,FBW7 act,MITF inh,GPR151 activ
Cc1cc(Br)ccc1OCC(=O)NNC(=O)/C=C/c1ccccc1,–,–,–,–
COc1cccc(CN2CCNC(=O)C2CC(=O)N(C)Cc2ccno2)c1 (stereo not drawn),–,–,–,–
C=C(C)CSC1=C(C#N)C(c2ccc3c(c2)OCO3)CC(=O)N1 (stereo not drawn),–,–,–,–
CC1CCN(Cc2nnnn2CC(=O)NCCCn2ccnc2)CC1,–,–,–,–
COc1cc(-c2cn[nH]c2)cc2c(=O)[nH]c([C@H](N)Cc3cccc(F)c3)nc12,72,–,–,–
Cc1cc(C)c2nc3sc(C(=O)N4CCOCC4)c(N)c3cc2c1,36.0,–,–,–
COc1ccc(OC)c(-c2nc(Nc3ccccc3F)sc2CC(=O)O)c1,–,–,–,–
O=C(c1ccc(OCc2ccccc2)cc1)N1CCCC1,84,–,–,–
C=CCOc1ccc(C=C2C(=O)c3ccccc3C2=O)cc1OC,–,–,–,–
Cc1cc(NCCN2CCOCC2)nc(Nc2ccc(N3CCOCC3)cc2)n1,–,–,–,–
COc1cc2[nH]c(=S)n(NC(=O)c3ccccc3)c(=O)c2cc1OC,–,–,–,–
Cc1nc2sccn2c1C(=O)NCc1ccco1,–,–,–,–
COc1ccc(CCNc2cc(Nc3cnccn3)nc(N)n2)cc1,35,–,–,–
O=C1OC(/C=C/c2ccccc2)=NC/1=C/c1ccccc1C(F)(F)F,–,–,–,–
COc1ccc(CNc2cc(C)nc(Nc3ccc(N4CCOCC4)cc3)n2)cc1,37.2,–,–,–
CC(=O)Nc1ccc(Nc2ccnc(Nc3nccc4ccccc34)n2)cc1,48,–,–,–
O=C(Nc1ccc(N2CCOCC2)cc1)c1cc([N+](=O)[O-])ccc1Br,42.6,–,–,–
CCC1(O)CC2CN(CCc3c([nH]c4ccccc34)[C@@](C(=O)OC)(c3cc4c(cc3OC)N(C)C3[C@]45CCN4CC=C[C@@](CC)([C@@H](OC(C)=O)[C@]3(O)C(=O)OC)[C@H]45)C2)C1 (stereo partly drawn),70,–,–,–
CCOC(=O)c1[nH]c(C)c(C(=O)Nc2cccc(Cl)c2)c1C,46,–,–,–
COc1cccc(/C=N/NC(=O)COc2ccc(Br)cc2[N+](=O)[O-])c1O,–,–,–,–
O=C(C1CC1)N1CCC(O)(c2ccccn2)CC1,–,–,–,–
Cc1ccc(C(=O)C(C)Oc2ccc(C#N)cc2)cc1 (stereo not drawn),–,–,–,–
Cc1cc(C)n(-c2cc(N/N=C/c3ccc(O)cc3O)ncn2)n1,85.0,–,–,–
CCCNC(=O)c1cccc(Nc2ccnn2C)n1,–,–,–,–
COc1ccc(NC(=O)CNC(=O)c2nn(-c3ccc(OC)c(OC)c3)c(=O)c3ccccc23)cc1OC,33.7,–,–,–
SMILES,TEAD-YAP block,FBW7 act,MITF inh,GPR151 activ
CCc1cc(Br)ccc1NC(=S)NCCOC,–,–,–,–
Cc1ccc(NC(=O)CSc2nc3ccccc3c(=O)n2NC(=O)c2ccc(F)cc2)cc1Cl,57,–,–,–
CCCOC(=O)C1=C(C)N(C)C(=O)NC1c1ccccc1Cl (stereo not drawn),–,–,–,–
Cc1sc2ncnc(SCC(=O)NC(=O)NC(C)C)c2c1C,–,–,–,–
Clc1cc2c(c3ncccc13)OCN(Cc1ccco1)C2,–,–,–,–
O=C(c1ccc(-c2nnc(-c3ccccc3)o2)cc1)N1CCCCC1,51,–,–,–
CCOc1ccc(S(=O)(=O)N(CCOC)Cc2ccsc2)cc1C,–,–,–,–
COc1ccc(-n2ncc3c(Nc4ccc(Cl)c(Cl)c4)ncnc32)cc1,–,–,–,–
CC(C)C(c1nnnn1Cc1cccs1)N1CCN(c2ccc(F)cc2)CC1 (stereo not drawn),–,–,–,–
COc1cc(-c2ccc(NC(=O)Nc3ccccc3C)c(OC)c2)ccc1NC(=O)Nc1ccccc1C,45.1,–,–,–
CCCNc1nc(Nc2ccc3ncccc3c2)nc2c1ncn2C(C)C,–,–,–,–
O=C(N/N=C/c1ccc(Br)cc1)C1COc2ccccc2O1 (stereo not drawn),36.8,–,–,–
